Measured values: PubChem BioAssay (EPA / NIEHS)
Several values for one entry are separate records, joined by “and”; a condition that tells them apart may be missing. Equal entries are not always repeated. Where a structure was tested more than once in an assay, its records may differ in their call. Activity calls are given as the source filed them. Rule for the calls: active = hit-call score of the fitted dose curve at least 0.9, where 1 is the maximum; inactive = score below 0.9.

Assays:
[1] = target: Nuclear respiratory factor 1 (Homo sapiens) (UniProt Q16656); assay: ATG_NRF1_CIS: Attagene CIS-FACTORIAL HepG2 Assay for human Nuclear Respiratory Factor 1 (NRF1) Orphan Gene (AID 2282987); conditions: HepG2 NRF1 cis-element reporter, Attagene multiplex; actives raise or lower the signal
How it was run: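 Multiplexed cis-reporter assay, HepG2 cells, 24 h treatment. Total RNA → oligo(dT) RT → PCR with reporter-specific primers → 6-FAM primer extension → HpaI cut → CE. Bidirectional fit vs DMSO.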

[2] = ATG_NFI_CIS: Attagene CIS-FACTORIAL HepG2 Assay for human Nuclear Factor I (NFI) (AID 2282989); conditions: HepG2 cis-regulatory reporter, NFI response element transcription; actives raise or lower the signal
How it was run: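 HepG2, transient MRTU, 24 h exposure; RNA→cDNA→PCR→FAM label→HpaI→CE fluorescence. Bidirectional fit, DMSO = baseline.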

[3] = target: Myc proto-oncogene protein (Homo sapiens) (UniProt P01106); assay: ATG_Myc_CIS: Attagene CIS-FACTORIAL HepG2 Assay for human Myelocytomatosis (Myc) Proto-Oncogene Transcription Factor (AID 2282990); conditions: HepG2, Attagene cis-reporter transcription factor activity; actives raise or lower the signal
How it was run: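 Read-out: fluorescent reporter mRNA fragments resolved by capillary electrophoresis after RT-PCR. Human HepG2 liver cells carried transfected cis-element reporter units and were dosed for 24 h. Gain or loss of signal fitted relative to DMSO baseline.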

[4] = ATG_NF_kB_CIS: Attagene CIS-FACTORIAL HepG2 Assay for human Nuclear Factor Kappa B (NF-kB) (AID 2282991); conditions: HepG2 Attagene cis-factorial NF-kB reporter mRNA; actives raise or lower the signal
How it was run: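 Transient MRTU transfection of human HepG2 liver cells → 24 h chemical exposure → total RNA, oligo(dT) RT → PCR, 6-FAM primer extension, HpaI digest 2 h 37 C → CE fragment analysis. Bidirectional fitting, DMSO negative control.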

[5] = ATG_NRF2_ARE_CIS: Attagene CIS-FACTORIAL HepG2 Assay for human Nuclear Factor Erythroid 2 Related Factor 2 (NFR2) response to Antioxidant Response Elements (ARE) (AID 2282992); conditions: HepG2 Attagene ARE/NRF2 reporter, transcription factor activity; actives raise or lower the signal;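 for AC50: reporter mRNA level measured by RT-PCR and capillary electrophoresis fluorescence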
How it was run: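 Using transiently transfected HepG2 cells exposed for 24 h, reporter mRNA levels were determined by RT-PCR with fluorescent primer extension and capillary electrophoresis, analysed for gain or loss of signal against DMSO.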

[6] = ATG_Oct_MLP_CIS: Attagene CIS-FACTORIAL HepG2 Assay for human Octamer-Binding Transcription Factor (Oct) (AID 2282993); conditions: HepG2 Attagene cis-factorial Oct reporter, mRNA; actives raise or lower the signal
How it was run: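 Multiplexed cis-reporter assay in human liver HepG2 cells, 24 h incubation. Reporter RNA amplified and labelled, then resolved by capillary electrophoresis; DMSO serves as negative control and baseline.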

[7] = target: Cellular tumor antigen p53 (Homo sapiens) (UniProt P04637); assay: ATG_p53_CIS: Attagene CIS-FACTORIAL HepG2 Assay for human p53 Transcription Factor (AID 2282994); conditions: HepG2 p53 cis-element reporter, Attagene mRNA; actives raise or lower the signal
How it was run: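 In HepG2 cells, reporter transcription units under cis-regulatory promoters were transiently introduced. Following 24 h treatment, RNA was processed to labelled, digested cDNA fragments read by capillary electrophoresis; fitting was bidirectional versus DMSO.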

[8] = BSK_3C_TissueFactor: BioMAP Diversity Plus: 3C Assay for Tissue Factor Biomarker Activity (AID 2282997); conditions: BioMAP 3C HUVEC, tissue factor biomarker readout; actives raise or lower the signal
How it was run: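 Readout: Tissue Factor ELISA. Cells: human primary umbilical vein endothelium. Time: 24 h after dosing. Analysis: bidirectional fit, DMSO baseline.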

[9] = BSK_3C_uPAR: BioMAP Diversity Plus: 3C Assay for Urokinase-type plasminogen activator receptor (uPAR) Biomarker Activity (AID 2282998); conditions: BioMAP 3C HUVEC, uPAR biomarker ELISA; actives raise or lower the signal
How it was run: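 Dose primary human umbilical vein endothelial cells, incubate 24 h, measure cell-surface uPAR by ELISA, then fit the signal in both directions against the DMSO negative control.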

[10] = BSK_3C_VCAM1: BioMAP Diversity Plus: 3C Assay for Vascular cell adhesion molecule 1 (VCAM1) Biomarker Activity (AID 2282999); conditions: BioMAP 3C HUVEC, VCAM1 ELISA, cytokine-stimulated; actives raise or lower the signal
How it was run: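 HUVEC primary cells, 24 h compound exposure; VCAM-1 by ELISA; gain/loss of signal fitted bidirectionally vs DMSO baseline.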

Measured: AC50

Chain of Cellular tumor antigen p53 (Homo sapiens) (P04637 whole entry, looked up, the tested form may be a part): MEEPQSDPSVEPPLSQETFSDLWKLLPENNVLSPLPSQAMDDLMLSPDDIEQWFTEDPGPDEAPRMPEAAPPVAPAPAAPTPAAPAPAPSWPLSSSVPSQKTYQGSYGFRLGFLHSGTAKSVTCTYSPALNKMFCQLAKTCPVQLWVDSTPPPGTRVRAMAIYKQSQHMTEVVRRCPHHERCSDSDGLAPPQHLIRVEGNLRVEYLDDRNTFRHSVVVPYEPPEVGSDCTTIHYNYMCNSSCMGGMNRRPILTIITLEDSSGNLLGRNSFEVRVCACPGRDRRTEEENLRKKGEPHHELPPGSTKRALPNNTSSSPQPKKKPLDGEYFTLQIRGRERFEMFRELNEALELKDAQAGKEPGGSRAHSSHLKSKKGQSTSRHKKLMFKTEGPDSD
Chain of Nuclear respiratory factor 1 (Homo sapiens) (Q16656 whole entry, looked up): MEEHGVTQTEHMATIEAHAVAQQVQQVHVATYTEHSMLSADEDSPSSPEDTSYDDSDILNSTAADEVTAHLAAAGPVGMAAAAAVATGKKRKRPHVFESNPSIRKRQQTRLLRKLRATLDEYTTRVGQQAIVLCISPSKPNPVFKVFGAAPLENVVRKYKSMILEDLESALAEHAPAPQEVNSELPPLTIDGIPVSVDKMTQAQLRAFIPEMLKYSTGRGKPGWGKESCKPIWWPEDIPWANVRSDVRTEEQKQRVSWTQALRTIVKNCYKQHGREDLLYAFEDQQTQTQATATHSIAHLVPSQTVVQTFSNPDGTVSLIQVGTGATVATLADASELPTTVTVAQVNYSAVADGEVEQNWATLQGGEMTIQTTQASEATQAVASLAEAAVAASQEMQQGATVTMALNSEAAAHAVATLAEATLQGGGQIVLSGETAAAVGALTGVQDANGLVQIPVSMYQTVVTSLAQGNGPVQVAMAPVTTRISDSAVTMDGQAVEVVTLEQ
Chain of Myc proto-oncogene protein (Homo sapiens) (P01106 whole entry, looked up, the tested form may be a part): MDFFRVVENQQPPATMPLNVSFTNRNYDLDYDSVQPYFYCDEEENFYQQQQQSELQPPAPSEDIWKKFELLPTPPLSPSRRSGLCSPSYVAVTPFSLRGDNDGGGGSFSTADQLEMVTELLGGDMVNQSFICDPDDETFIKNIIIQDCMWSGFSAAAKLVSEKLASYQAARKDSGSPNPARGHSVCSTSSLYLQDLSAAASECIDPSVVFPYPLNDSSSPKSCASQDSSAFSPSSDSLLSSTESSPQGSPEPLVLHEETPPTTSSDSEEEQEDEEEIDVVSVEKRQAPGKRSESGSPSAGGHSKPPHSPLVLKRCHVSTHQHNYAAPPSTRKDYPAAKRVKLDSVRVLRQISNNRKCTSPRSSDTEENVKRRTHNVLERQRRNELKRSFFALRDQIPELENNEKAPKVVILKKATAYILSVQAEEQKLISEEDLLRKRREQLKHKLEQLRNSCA

C=C(C)C(=O)OCCC(F)(F)C(F)(F)C(F)(F)C(F)(F)C(F)(C(F)(F)F)C(F)(F)F
inactive: all assays above

CC(C)(C)C(=O)CC(=O)C(F)(F)C(F)(F)C(F)(F)F
inactive: all assays above

CCCCNc1ccccc1
inactive: all assays above

FC(F)(F)C(F)(F)C(F)(F)C(F)(F)C(F)(F)CCI
active: [5] 88.9 µM
inactive: all other assays above

Cc1ccc(S(=O)(=O)NCl)cc1
inactive: [1] | [2] | [3] | [5] | [6] | [7]

CCCCCCCOC(=O)c1ccccc1C(=O)OCCCCCCC
inactive: all assays above

CC(=O)Nc1ccc(N=Nc2cc(C)ccc2O)cc1
active: [1] 27.1 µM | [5] 1.42 µM | [10] 2.69 µM
inactive: all other assays above

O=C(O)C(F)(F)C(F)(F)C(F)(F)C(F)(F)C(F)(F)C(F)(F)C(F)(F)C(F)(F)C(F)(F)C(F)F
inactive: [1] | [2] | [3] | [4] | [6] | [7] | [8] | [9] | [10]
active: [5] 26.3 µM | [10] 45.2 µM

Cc1cc(C)cc(O)c1
inactive: [1] | [2] | [3] | [5] | [6] | [7]

FC1CC(F)(F)C(F)(F)C1(F)F (stereo not drawn)
inactive: all assays above

CCCCCCC(C)OC(=O)CCCCC(=O)OC(C)CCCCCC (stereo not drawn)
inactive: all assays above

FC(F)(Br)C(F)(F)C(F)(F)C(F)(F)C(F)(F)C(F)(F)Br
inactive: all assays above

FC(F)(F)C(F)(F)C(F)(F)C(F)(F)C(F)(F)C(F)(F)C(F)(F)C(F)(F)F
inactive: all assays above

CCCCOCCOCCOC(=O)CCCCC(=O)OCCOCCOCCCC
not listed: [7]
inactive: all other assays above

FC(F)(I)C(F)(F)C(F)(F)C(F)(F)I
active: [5] 33.4 µM | [8] 44.1 µM and 42 µM and 56.5 µM | [9] 51.2 µM and 53.9 µM and 47.1 µM | [10] 49.9 µM and 48.3 µM and 57.1 µM
inactive: all other assays above

CCc1ccc(C(c2ccc(CC)cc2)C(Cl)Cl)cc1
active: [5] 56.5 µM | [9] 12.2 µM | [10] 27.4 µM
not listed: [4]
inactive: all other assays above

CCCCCC=O
inactive: [1] | [2] | [3] | [5] | [6] | [7]

Oc1ccc(Nc2ccccc2)cc1
active: [5] 43.9 µM | [10] 20 µM
inactive: all other assays above

O=C(O)C(F)(OC(F)(F)C(F)(OC(F)(F)C(F)(F)C(F)(F)F)C(F)(F)F)C(F)(F)F (stereo not drawn)
inactive: all assays above

O=C(C=Cc1ccccc1)OCC=Cc1ccccc1
active: [5] 2.64 µM
inactive: [1] | [2] | [3] | [6] | [7]

O=S(=O)(O)C(F)(F)C(F)(F)C(F)(F)C(F)(F)C(F)(F)C(F)(F)C(F)(F)F
active: [5] 42.6 µM and 30.3 µM
inactive: all other assays above

CS(C)(=O)=O
active: [5] 27.5 µM
inactive: all other assays above
